Laboratory results: PubChem BioAssay AID1159580 (chemical genetic matrix, 2015)
In all, about 5,500 compounds went through this assay and about 2,000 (36%) were called active. Another 18% or so got no clear call; they are omitted. No stated cut-off is given here; in the data, active means normalized growth mostly below about 0.91 (no sharp cut-off); inconclusive means no clear call, values can overlap the other calls; inactive means mostly above about 0.92. The list shows a part of the results.

Test: chemical genetic growth profiling, strain panel (AID 1159580);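 further: tested at 20 µM; growth read once vehicle control cultures reached saturation at 30 °C; 1 = growth at the plate median or of vehicle wells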
Conditions: S. cerevisiae deletion strains, growth OD

Measured: normalized growth

Clc1ccc(C(c2ccc(Cl)cc2)C(Cl)(Cl)Cl)cc1
inactive: locus YAL013W, strain DEP1, stronger effect = lower value 1 | locus YAL021C, strain ccr4, stronger effect = lower value 1.01 | locus YAL026C, strain drs2, stronger effect = lower value 1.01 | locus YAL030W, strain snc1, stronger effect = lower value 1 | locus YBL061C, strain skt5, stronger effect = lower value 1.01 | locus YBR009C, strain hhf1, stronger effect = lower value 0.998 | locus YBR021W, strain FUR4, stronger effect = lower value 0.999 | locus YBR023C, strain chs3, stronger effect = lower value 1.01 | locus YBR171W, strain sec66, stronger effect = lower value 1.01 | locus YBR229C, strain ROT2, stronger effect = lower value 1.02 | locus YBR231C, strain swc5, stronger effect = lower value 1.01 | locus YBR279W, strain paf1, stronger effect = lower value 1.01 | locus YCL011C, strain gbp2, stronger effect = lower value 1.01 | locus YCL016C, strain dcc1, stronger effect = lower value 1.01 | locus YCL029C, strain bik1, stronger effect = lower value 1.01 | locus YCL061C, strain MRC1, stronger effect = lower value 1.01 | locus YCL069W, strain vba3, stronger effect = lower value 0.999 | locus YCR088W, strain abp1, stronger effect = lower value 1.01 | locus YDL005C, strain med2, stronger effect = lower value 1 | locus YDL035C, strain GPR1, stronger effect = lower value 0.983 | locus YDL040C, strain nat1, stronger effect = lower value 1.01 | locus YDL074C, strain BRE1, stronger effect = lower value 1.02 | locus YDL101C, strain DUN1, stronger effect = lower value 1.02 | locus YDL134C, strain PPH21, stronger effect = lower value 1.02 | locus YDL185W, strain tfp1, stronger effect = lower value 0.999 | locus YDL192W, strain arf1, stronger effect = lower value 1 | locus YDR001C, strain nth1, stronger effect = lower value 1.01 | locus YDR069C, strain doa4, stronger effect = lower value 0.992 | locus YDR101C, strain arx1, stronger effect = lower value 0.993 | locus YDR137W, strain rgp1, stronger effect = lower value 1.01 | locus YDR150W, strain NUM1, stronger effect = lower value 1.03 | locus YDR159W, strain sac3, stronger effect = lower value 1.01 | locus YDR162C, strain NBP2, stronger effect = lower value 1.01 | locus YDR195W, strain ref2 1.04 | locus YDR297W, strain sur2, stronger effect = lower value 1.01 | locus YDR318W, strain mcm21, stronger effect = lower value 0.999 | locus YDR334W, strain swr1, stronger effect = lower value 1.02 | locus YDR335W, strain msn5, stronger effect = lower value 1.01 | locus YDR388W, stronger effect = lower value 0.993 | locus YDR392W, strain spt3, stronger effect = lower value 0.977 | locus YDR502C, strain sam2, stronger effect = lower value 0.999 | locus YEL003W, strain gim4, stronger effect = lower value 1.01 | locus YEL037C, strain rad23, stronger effect = lower value 1.01 | locus YEL061C, strain CIN8 (second series), stronger effect = lower value 1.01 | locus YEL061C, strain CIN8, stronger effect = lower value 1.02 | locus YER015W, strain faa2, stronger effect = lower value 1.01 | locus YER016W, strain bim1, stronger effect = lower value 1 | locus YER110C, stronger effect = lower value 0.997 | locus YER111C, strain swi4, stronger effect = lower value 1.01 | locus YER155C, strain BEM2 (second series), stronger effect = lower value 1 | locus YER155C, strain BEM2, stronger effect = lower value 1.02 | locus YER167W, strain BCK2, stronger effect = lower value 1.01 | locus YFR010W, strain ubp6, stronger effect = lower value 1.01 | locus YGL078C, strain dbp3, stronger effect = lower value 1 | locus YGL086W, strain mad1, stronger effect = lower value 1.01 | locus YGL167C, strain pmr1, stronger effect = lower value 1.01 | locus YGL173C, strain kem1, stronger effect = lower value 0.995 | locus YGL227W, strain vid30, stronger effect = lower value 1.01 | locus YGL240W, strain doc1, stronger effect = lower value 0.997 | locus YGL248W, strain PDE1, stronger effect = lower value 1.02 | locus YGL253W, strain hxk2, stronger effect = lower value 1 | locus YGR078C, strain PAC10, stronger effect = lower value 1.01 | locus YGR135W, strain pre9, stronger effect = lower value 1 | locus YGR229C, strain SMI1, stronger effect = lower value 0.997 | locus YGR252W, strain gcn5, stronger effect = lower value 0.916 | locus YHR013C, strain ard1, stronger effect = lower value 1.03 | locus YHR027C, strain rpn1, stronger effect = lower value 1 | locus YHR030C, strain SLT2, stronger effect = lower value 1.03 | locus YHR079C, strain IRE1 (second series), stronger effect = lower value 0.999 | locus YHR094C, strain hxt1, stronger effect = lower value 1 | locus YHR129C, strain ARP1, stronger effect = lower value 1.03 | locus YHR142W, strain chs7, stronger effect = lower value 1.01 | locus YHR200W, strain rpn10, stronger effect = lower value 0.991 | locus YIL066C, strain RNR3, stronger effect = lower value 1.01 | locus YIL073C, strain SPO22, stronger effect = lower value 0.972 | locus YIL125W, strain kgd1, stronger effect = lower value 1 | locus YIR030C, strain dcg1, stronger effect = lower value 0.993 | locus YJL092W, strain hpr5, stronger effect = lower value 1 | locus YJL095W, strain BCK1 (second series), stronger effect = lower value 1.01 | locus YJL095W, strain BCK1, stronger effect = lower value 1.02 | locus YJL115W, strain asf1, stronger effect = lower value 1.02 | locus YJL129C, strain trk1, stronger effect = lower value 0.993 | locus YJL134W, strain LCB3, stronger effect = lower value 1.02 | locus YJL154C, strain vps35, stronger effect = lower value 1.02 | locus YJL164C, strain tpk1, stronger effect = lower value 1.01 | locus YJL166W, strain qcr8, stronger effect = lower value 1 | locus YJL168C, strain set2, stronger effect = lower value 1.01 | locus YJL187C, strain SWE1 (second series), stronger effect = lower value 1.02 | locus YJL187C, strain SWE1, stronger effect = lower value 1.01
